A selection: hits, their analogues and other compounds. The true share with any hit is near 12%.
AmpC inh no detg – inhibitors of E. coli AmpC beta-lactamase without detergent. AID 485341. P00811. AmpC nitrocefin hydrolysis, absorbance 480 nm, 0.0001% Triton. Potency, µM (titrated, usually from 57.1 µM), usual class: inhibitors. hit rate 0.52% among 330,000; also: nearly all actives have a fitted effect of over 20% in size
Target sequence (P00811 whole entry, looked up): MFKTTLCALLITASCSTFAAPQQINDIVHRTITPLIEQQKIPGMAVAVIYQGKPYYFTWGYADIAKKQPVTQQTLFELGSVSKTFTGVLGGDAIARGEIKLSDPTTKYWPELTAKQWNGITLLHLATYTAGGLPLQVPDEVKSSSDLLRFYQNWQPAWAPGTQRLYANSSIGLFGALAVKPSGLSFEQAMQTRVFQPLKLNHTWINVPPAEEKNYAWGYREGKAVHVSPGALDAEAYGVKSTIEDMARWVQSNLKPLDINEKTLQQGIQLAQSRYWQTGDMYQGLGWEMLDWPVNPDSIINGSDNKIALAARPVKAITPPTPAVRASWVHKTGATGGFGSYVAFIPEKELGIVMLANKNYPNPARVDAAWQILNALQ
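AmpC (5.3 nM in the dispensed reagent) in 20 mM phosphate pH 7.0 with 0.01% (detergent screen) or 0.0001% Triton X-100 was preincubated with compounds for 15 min at room temperature. Nitrocefin was then added from an 800 uM solution, and hydrolysis was followed at 480 nm.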
AmpC inh detg – inhibitors of E. coli AmpC beta-lactamase with detergent; AID 485294; P00811; Potency, µM (series often up to 114 µM), most hits filed as inhibitors; AmpC hydrolysis of nitrocefin, absorbance 480 nm, 0.01% Triton; hit rate 0.041% among 370,000; also: nearly all actives have a fitted effect of over 25% in size
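20 mM phosphate pH 7.0 + 0.01% (detergent screen) or 0.0001% Triton X-100; 5.3 nM AmpC reagent; cpd preinc 15 min RT; nitrocefin (800 uM stock) to start; A480 q20 s × 4 min; Activity was normalised to no-enzyme and no-compound control wells.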
Sm TGR block – S. mansoni TGR enzyme inhibition; Q962Y6; purified TGR, DTNB reduction, TNB absorbance 405 nm; Potency, µM (highest dose often 114 µM), most hits filed as inhibitors; hit rate 3% among 360,000; also: nearly all actives have a fitted effect of over 60% in size
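First, TGR (20 nM dispensed) and NADPH were mixed with compound. Second, a 15 min room-temperature incubation followed. Third, further NADPH and then DTNB were added to start the reaction. Finally, TNB absorbance was monitored kinetically.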
Pf growth 48h – inhibits P. falciparum growth in the first generation, 48 h; P. falciparum luciferase growth in erythrocytes, 48 h; Potency, µM (highest dose often 28.7 µM), usual class: inhibitors; hit rate 5.9% among 310,000; AID 504832
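Read-out is firefly luciferase luminescence from an integrated reporter in P. falciparum, so falling signal marks reduced parasite growth. Infected erythrocytes were at 2% hematocrit and 0.1% parasitemia (final) in Albumax-supplemented RPMI 1640.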
Pf growth 96h – P. falciparum growth inhibition at 96 hours. P. falciparum luciferase reporter growth, 96 h. Potency, µM (top dose mostly 28.7 µM), hits mostly inhibitors. hit rate 6.9% among 320,000. AID 504834
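Luminescence readout: decreased luciferase signal marks inhibited growth of reporter-expressing P. falciparum in infected red cells (2% hematocrit, 0.05% parasitemia final), exposed to compound two generations (96 h, 37 C, 5% CO2).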
SARS PLP yeast – blocks SARS-CoV papain-like protease in a yeast assay | hit rate 0.19% among 330,000 | Potency, µM (titrated, usually from 32.9 µM), actives largely listed as activators | S. cerevisiae expressing SARS-CoV PLpro, growth rescue | AID 485353; calls by dose curve; also: nearly all actives have a fitted effect of over 55% in size
Hits are given with their value; [ ] = dose if it differs, or a comment. Unless noted, calls follow the shape of the dose curve; as a rule, active = well fitted curve in the direction sought with a large enough effect; inconclusive = small, poorly fitted or top-dose-only effect, or another doubt; inactive = no such curve, though single readings can be large; an effect the other way counts as inactive or inconclusive.

Screening O=C1C(Cc2ccccc2)Nc2ncnc(N3CCc4ccccc4C3)c2N1Cc1ccc(Cl)cc1 (configuration not stated) returned AmpC inh no detg inactive, AmpC inh detg inconclusive, Sm TGR block inactive, Pf growth 48h 15µM, Pf growth 96h 6.6µM and SARS PLP yeast inactive.
For CCOc1ccc(C(=O)NNC(=O)CN2C(=O)C3CC=CCC3C2=O)cc1OC (configuration not stated) the results were AmpC inh no detg inactive and SARS PLP yeast inactive.
Cc1ccc2nc(NNC(=O)c3ccc(S(=O)(=O)N4CCc5ccccc5C4)cc3)sc2c1 was read as AmpC inh no detg inconclusive, AmpC inh detg inconclusive, Sm TGR block inactive, Pf growth 48h 1.9µM, Pf growth 96h 2.9µM and SARS PLP yeast 5µM.
Screening O=C(O)CC1(CC(=O)N2CCOCC2)CCCC1 returned AmpC inh no detg inactive, AmpC inh detg 35µM, Sm TGR block inactive, Pf growth 48h inactive, Pf growth 96h inactive and SARS PLP yeast inactive.
Screening CN1CCN(C(=O)c2cc3ccccc3[nH]2)CC1 returned AmpC inh no detg inactive, AmpC inh detg inactive, Sm TGR block inactive, Pf growth 48h inactive, Pf growth 96h inconclusive and SARS PLP yeast inactive.
`CC(C)NC(=O)COc1coc(CN2CCN(Cc3ccccc3)CC2)cc1=O` gave AmpC inh no detg inactive, AmpC inh detg inactive, Sm TGR block inactive, Pf growth 48h inactive, Pf growth 96h inconclusive and SARS PLP yeast inactive.
Cc1cccn2c(=O)c3cc(C(=O)NCc4ccccc4)c(=N)n(CCOCCO)c3nc12 was read as AmpC inh detg inactive and Sm TGR block inactive.
Screening O=C(Nc1ccc(N2CCN(C(=O)c3ccc(Cl)cc3)CC2)cc1)c1cc2ccccc2o1 returned AmpC inh no detg inactive, AmpC inh detg inactive, Sm TGR block inactive, Pf growth 96h 5.9µM and SARS PLP yeast inactive[6.58 µM].
Cc1ccc2nc3c(cc(C(=O)NCCc4ccccc4)c(=N)n3CCN3CCOCC3)c(=O)n2c1 was read as AmpC inh no detg inactive, AmpC inh detg inactive, Sm TGR block inactive, Pf growth 48h inactive, Pf growth 96h inactive and SARS PLP yeast inactive.
Screening COc1ccc(-c2csc(NC(=O)CCS(=O)(=O)c3ccccc3)n2)c(OC)c1 returned AmpC inh no detg inactive, AmpC inh detg inactive, Sm TGR block 14µM, Pf growth 48h inactive, Pf growth 96h inconclusive and SARS PLP yeast inactive.
COc1cc2c(cc1OC)C(=O)N1[C@H]3c4cc(Cl)ccc4OC[C@@H]3[C@H](c3ccccc3)[C@]1(C)C(=O)N2 was read as AmpC inh no detg inactive, AmpC inh detg inactive, Sm TGR block inactive, Pf growth 48h 15µM, Pf growth 96h 9.3µM and SARS PLP yeast inactive.
Screening Cc1ccc(Sc2c(C)nn(C(C)(C)C)c2OC(=O)CC(C)C)cc1 returned AmpC inh detg inactive and Sm TGR block inactive.
`CCOc1ccc(-c2nc(CSCC(=O)NCc3ccc(C)cc3)c(C)o2)cc1` gave AmpC inh detg inactive and Sm TGR block inactive.
CCOc1ccccc1NC(=O)c1ccc(S(=O)(=O)N2CCOCC2)cc1 was read as AmpC inh no detg inactive, AmpC inh detg inactive, Sm TGR block inactive, Pf growth 48h inactive and SARS PLP yeast inactive.
Screening CCc1ccc(NC(=O)CSc2nc3c(c(=O)n(C)c(=O)n3C)n2C)cc1 returned AmpC inh no detg inactive, AmpC inh detg inactive, Sm TGR block inactive, Pf growth 48h inactive, Pf growth 96h 10µM and SARS PLP yeast inactive.
`CC(=O)c1ccc(NC(=O)c2sc(-n3nc(C)c(CCC(C)C)c3C)nc2C)cc1` gave AmpC inh detg inactive and Sm TGR block inactive.
Screening COc1ccccc1N1CCN(C(=O)c2cnc(N3CCCCC3)c3ccccc23)CC1 returned AmpC inh detg inactive and Sm TGR block inactive.
For C/C(CC1CC(COCC(C)C)OC1=O)=N\Nc1nc(-c2ccccc2)cs1 (configuration not stated) the results were AmpC inh no detg inconclusive, AmpC inh detg inactive, Sm TGR block 56µM, Pf growth 48h inconclusive, Pf growth 96h inconclusive and SARS PLP yeast inactive.
CCNc1nc(C#N)nc2c1ncn2-c1cc(F)cc(F)c1 was read as AmpC inh no detg inactive, AmpC inh detg inactive, Sm TGR block inactive, Pf growth 48h 1.65µM, Pf growth 96h inconclusive and SARS PLP yeast inactive.
For Cn1ncc2c(N3CCN(c4ccccc4Cl)CC3)ncnc21 the results were AmpC inh detg inactive and Sm TGR block inactive.
For O=C(CNc1cccc(S(=O)(=O)N2CCCC2)c1)Nc1ccc(F)c(F)c1 the results were AmpC inh no detg inactive, AmpC inh detg inactive, Sm TGR block inactive, Pf growth 48h 1.5µM, Pf growth 96h 1.3µM and SARS PLP yeast inactive.
`CCCCNC(=S)Nc1cc(S(=O)(=O)N2CCCCC2)ccc1C` gave AmpC inh no detg inactive, AmpC inh detg inactive, Sm TGR block 2µM, Pf growth 48h inactive, Pf growth 96h inconclusive and SARS PLP yeast inactive.
For CCOc1cc(/C=C(\C#N)C(=O)NCC2CCCO2)ccc1OCC(N)=O (configuration not stated) the results were AmpC inh no detg inactive, AmpC inh detg inactive, Sm TGR block inactive, Pf growth 48h inactive, Pf growth 96h inactive and SARS PLP yeast inactive.
CCCN(CC(=O)Nc1ccccc1C)C(=O)Cc1n[nH]c(=O)c2ccccc12 was read as AmpC inh no detg inactive, AmpC inh detg inactive, Sm TGR block inactive, Pf growth 48h inactive, Pf growth 96h inactive and SARS PLP yeast inactive.
`C=C(C)c1cccc(C(C)(C)NC(=O)Nc2nnc(C(C)C)s2)c1` gave AmpC inh no detg inactive, AmpC inh detg inactive, Sm TGR block inactive, Pf growth 48h inactive, Pf growth 96h 12µM and SARS PLP yeast inactive.
For CCOc1ccccc1NC(=O)c1nc(S(=O)(=O)Cc2ccccc2)ncc1Cl the results were AmpC inh no detg inactive, AmpC inh detg inactive, Sm TGR block 3.5µM, Pf growth 48h inactive, Pf growth 96h inconclusive and SARS PLP yeast inactive.
CCc1cccc(CC)c1-n1nnc2c(sc3nc(C)cc(C)c32)c1=O was read as AmpC inh detg inactive and Sm TGR block inactive.
Nc1nn(-c2ccccc2)nc1C(=O)OCc1ccccc1F was read as AmpC inh no detg inactive, AmpC inh detg inactive, Sm TGR block inactive, Pf growth 48h inactive, Pf growth 96h 1µM and SARS PLP yeast inactive.
For COc1cccc(-c2nc3c(c(SCC(=O)N4CCOCC4)n2)Cc2c(CO)cnc(C)c2O3)c1 the results were AmpC inh no detg inactive, AmpC inh detg inactive, Sm TGR block inconclusive, Pf growth 48h inconclusive, Pf growth 96h 13.1µM and SARS PLP yeast inactive.
For CN1c2ccc(Cl)cc2-c2nc(SCC(=O)NCc3ccccc3)ncc2S1(=O)=O the results were AmpC inh detg inactive and Sm TGR block inactive.
Screening Cc1ccc(NC(=O)Cn2ncc(Cl)c(Cl)c2=O)cc1S(=O)(=O)N1CCCCC1 returned AmpC inh no detg 3.98µM, AmpC inh detg inactive, Sm TGR block 8.91µM, Pf growth 48h inconclusive, Pf growth 96h inconclusive and SARS PLP yeast inactive.

Bioassay records as filed in PubChem BioAssay.
